Drawing on PubChem BioAssay, this text covers composite z-score and z-score for seven compounds.

For test [1], the system named is Plasmodium falciparum Sir2 (PF13_0152, Sir2A). In words: pfSir2 binders on small-molecule microarrays, primary screen, biochemical, small-molecule microarray, 635 nm fluorescence (AID 1098).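 Also: score merges spot fluorescence intensity with its signal-to-noise ratio.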 The settings on record: small-molecule microarray binding, fluorescence 635 nm; higher = more signal.
The nature of test [2]: small-molecule microarray binders of probe aDKK1, primary screen, biochemical, biotinylated probe, 635/667 nm fluorescence (AID 1099).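 Also: score merges 667nm spot fluorescence with signal to noise across triplicate slides.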 The settings on record: higher = more signal.
A short description of test [3]: small-molecule microarray binders of probe aCHRDL2, primary screen, biochemical, biotinylated probe, 635/667 nm fluorescence (AID 1100). The conditions noted are these: higher = more signal.
Test [4] can be described thus: splicing luciferase reporter signal modulators, primary screen, spliceosome inhibition project, cell-based, HEK293, splice +/- reporter (AID 1101).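 Also: HEK293 cells carrying a splicing-competent luciferase reporter gene; test concentration not given here.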 The conditions noted are these: luminescence, 24 h, higher = more signal, called active from +8 up or from −8 down.
The target in test [5] is Fibroblast growth factor 10 (Homo sapiens) (UniProt O15520). The test is described as follows: FGF10 binders on small-molecule microarrays, primary screen, biochemical, small-molecule microarray, 635 nm fluorescence (AID 1102). The settings on record: FGF10 binding, fluorescence 635 nm, higher = more signal.
Test [6] concerns glycogen synthase kinase-3 (GSK3A per assay name; protocol says GSK3B). The test is described as follows: GSK3 binders on small-molecule microarrays, primary screen, biochemical, small-molecule microarray, 635 nm fluorescence, GSK3A (AID 1103). Also: the record names both GSK3A and GSK3B. The conditions noted are these: small-molecule microarray binding, fluorescence 635 nm; higher = more signal.
Test [7] concerns the target Epidermal growth factor receptor (Homo sapiens) (UniProt P00533). In words: EGFR binders on small-molecule microarrays, primary screen, biochemical, small-molecule microarray, 635 nm fluorescence (AID 1104).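 Also: score merges 667 nm emission intensity with spot signal to noise over triplicate slides.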 The conditions noted are these: EGFR binding, higher = more signal.
For test [8], the target named is Follistatin-related protein 3 (Homo sapiens) (UniProt O95633). In words: FSTL3 binders on small-molecule microarrays, primary screen, biochemical, small-molecule microarray, 635 nm fluorescence (AID 1105).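 Also: score merges emission near 667 nm and signal to noise per printed spot across three slides.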 The conditions noted are these: FSTL3 binding, higher = more signal.
Test [9] has as its target Dickkopf-related protein 1 (Homo sapiens) (UniProt O94907). The test is described as follows: DKK1 binders on small-molecule microarrays, primary screen, biochemical, small-molecule microarray, 635 nm fluorescence scan (AID 1106).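 Also: score merges emission near 667 nm with signal to noise over three replicate slides.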 The settings on record: DKK1 binding, higher = more signal.
Test [10] has as its system Inhibin beta A chain (activin A). The test is described as follows: INHBA (activin A) binders on microarrays, primary screen, biochemical, small-molecule microarray, 635 nm fluorescence scan (AID 1107).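 Also: mouse activin A protein probed at 4.33 µg/mL on printed slides; score merges bound-protein fluorescence near 667 nm with spot signal-to-noise.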 The conditions noted are these: small-molecule microarray binding, higher = more signal.
Test [11] concerns Human papillomavirus type 1a protein E7 (residues 44-93). The test is described as follows: HPV1a E7 fragment binders on microarrays, primary screen, biochemical, small-molecule microarray, residues 44-93, 635 nm fluorescence (AID 1108).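 Also: E7 fragment applied at 1 µg/mL in TBST for 1 h at 4 C; score combines spot fluorescence with its signal to noise ratio.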 The settings on record: small-molecule microarray binding, fluorescence 635 nm; higher = more signal.
The nature of test [12]: modulators of HCV replicon luciferase signal, primary screen, HCV replication inhibitor project, Huh7 cells, luciferase reporter (AID 1109).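 Also: huh7 hepatoma cells harbouring a luciferase neomycin HCV replicon reporter; luciferase luminescence as measure of HCV replicon replication; test concentration not given here.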 The conditions noted are these: 48 h, higher = more signal.
The target of test [13] is Left-right determination factor 2 (Homo sapiens) (UniProt O00292). In words: LEFTY2 binders on small-molecule microarrays, primary screen, biochemical, small-molecule microarray, 635 nm fluorescence scan (AID 1110). The conditions noted are these: LEFTY2 binding, higher = more signal.
Test [14] deals with Calmodulin-1 (Homo sapiens) (UniProt P0DP23). The test is described as follows: CALM1 binders on microarrays, EGTA buffer, profiling panel, biochemical, small-molecule microarray, Cy5-labelled CALM1 (AID 1111).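 Also: labelled calmodulin applied in Tris saline Tween buffer holding calcium plus EGTA and DTT.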 The conditions noted are these: Cy5-CALM1 binding fluorescence, higher = more signal.
Test [15] shares this target. The test is described as follows: calcium-bound CALM1 binders on microarrays, profiling panel, artefact control for SMM control-protein annotation, biochemical, small-molecule microarray, Cy5-labelled CALM1, plus calcium (AID 1112).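 Also: score merges spot fluorescence with signal to noise from triplicate slides.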 The settings on record: Cy5-CALM1 binding fluorescence, higher = more signal.
Test [16] is described as follows: small-molecule microarray binders of probe aWnt5a, primary screen, biochemical, biotinylated probe, 635/667 nm fluorescence (AID 1113).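 Also: score merges 667 nm fluorescence intensity with signal-to-noise per printed feature.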 The conditions noted are these: higher = more signal.
A short description of test [17]: small-molecule microarray binders of probe aShh, primary screen, biochemical, biotinylated probe, 635/667 nm fluorescence (AID 1114).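 Also: probe is biotin-labelled aShh protein from a stem cell growth factor screen; measures binding of labelled protein to compounds printed on the slide; score merges feature fluorescence at 667 nm with signal-to-noise.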 The conditions noted are these: higher = more signal.
Test [18] can be described thus: small-molecule microarray binders of probe aNog, primary screen, biochemical, biotinylated probe, 635/667 nm fluorescence (AID 1115).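 Also: probe is biotinylated aNog protein used at 0.15 µg/mL for 1 h at 4 C; z-score combines 667 nm fluorescence of each spot with its signal to noise.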 The conditions noted are these: higher = more signal.
The target in test [19] is Torsin-1A-interacting protein 1 (Homo sapiens) (UniProt Q5JTV8). The test is described as follows: LAP1 binders from COS7 cell lysate, primary screen, small-molecule microarray, 635/667 nm fluorescence (AID 1116). The settings on record: COS7-hLAP1 lysate binding, 635 nm fluorescence, higher = more signal.
For test [20], the target named is Alpha-bungarotoxin (Bungarus multicinctus) (UniProt P60615). The test is described as follows: alpha-bungarotoxin binders on microarray, profiling panel, artefact control for SMM control protein annotation, biochemical, small-molecule microarray, Alexa647 label, 635/667 nm fluorescence (AID 1117). The settings on record: alpha-BTX-A647 binding fluorescence, higher = more signal.

The source made the active and inactive calls.

Follistatin-related protein 3 (Homo sapiens), sequence (O95633 whole entry, looked up): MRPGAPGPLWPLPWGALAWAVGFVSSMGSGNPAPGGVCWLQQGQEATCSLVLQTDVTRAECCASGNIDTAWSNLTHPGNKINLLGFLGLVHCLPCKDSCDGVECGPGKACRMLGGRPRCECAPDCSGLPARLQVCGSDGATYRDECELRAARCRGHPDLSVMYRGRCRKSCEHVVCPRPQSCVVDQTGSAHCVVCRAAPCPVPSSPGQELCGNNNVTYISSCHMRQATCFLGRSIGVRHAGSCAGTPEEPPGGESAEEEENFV
Dickkopf-related protein 1 (Homo sapiens), sequence (O94907 whole entry, looked up): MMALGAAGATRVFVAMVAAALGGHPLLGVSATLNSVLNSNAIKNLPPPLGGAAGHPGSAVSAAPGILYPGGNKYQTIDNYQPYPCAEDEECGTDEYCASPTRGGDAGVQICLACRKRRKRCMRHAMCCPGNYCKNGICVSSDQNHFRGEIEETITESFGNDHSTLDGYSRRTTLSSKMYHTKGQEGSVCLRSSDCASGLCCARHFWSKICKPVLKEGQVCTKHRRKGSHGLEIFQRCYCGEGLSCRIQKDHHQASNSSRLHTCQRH
Torsin-1A-interacting protein 1 (Homo sapiens), sequence (Q5JTV8 whole entry, looked up): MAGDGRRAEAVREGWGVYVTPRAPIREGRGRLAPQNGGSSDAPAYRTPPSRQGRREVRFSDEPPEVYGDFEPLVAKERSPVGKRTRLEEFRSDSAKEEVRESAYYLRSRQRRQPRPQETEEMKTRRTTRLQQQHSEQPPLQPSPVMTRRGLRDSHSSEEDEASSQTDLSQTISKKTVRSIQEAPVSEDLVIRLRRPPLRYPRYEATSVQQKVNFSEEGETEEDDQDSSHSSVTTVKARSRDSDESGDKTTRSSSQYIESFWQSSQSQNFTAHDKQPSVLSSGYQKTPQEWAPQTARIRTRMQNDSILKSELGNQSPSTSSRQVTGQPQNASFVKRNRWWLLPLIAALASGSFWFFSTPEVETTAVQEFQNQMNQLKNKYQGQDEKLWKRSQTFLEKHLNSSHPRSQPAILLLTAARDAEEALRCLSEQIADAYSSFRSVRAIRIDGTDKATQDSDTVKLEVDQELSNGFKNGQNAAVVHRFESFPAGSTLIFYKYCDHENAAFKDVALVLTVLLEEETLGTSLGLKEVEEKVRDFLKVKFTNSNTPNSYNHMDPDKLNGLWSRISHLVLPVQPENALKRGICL
Alpha-bungarotoxin (Bungarus multicinctus), sequence (P60615 whole entry, looked up): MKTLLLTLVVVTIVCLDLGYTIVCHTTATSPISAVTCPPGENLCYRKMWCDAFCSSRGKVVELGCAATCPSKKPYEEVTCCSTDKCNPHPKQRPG
Epidermal growth factor receptor (Homo sapiens), sequence (P00533 whole entry, looked up): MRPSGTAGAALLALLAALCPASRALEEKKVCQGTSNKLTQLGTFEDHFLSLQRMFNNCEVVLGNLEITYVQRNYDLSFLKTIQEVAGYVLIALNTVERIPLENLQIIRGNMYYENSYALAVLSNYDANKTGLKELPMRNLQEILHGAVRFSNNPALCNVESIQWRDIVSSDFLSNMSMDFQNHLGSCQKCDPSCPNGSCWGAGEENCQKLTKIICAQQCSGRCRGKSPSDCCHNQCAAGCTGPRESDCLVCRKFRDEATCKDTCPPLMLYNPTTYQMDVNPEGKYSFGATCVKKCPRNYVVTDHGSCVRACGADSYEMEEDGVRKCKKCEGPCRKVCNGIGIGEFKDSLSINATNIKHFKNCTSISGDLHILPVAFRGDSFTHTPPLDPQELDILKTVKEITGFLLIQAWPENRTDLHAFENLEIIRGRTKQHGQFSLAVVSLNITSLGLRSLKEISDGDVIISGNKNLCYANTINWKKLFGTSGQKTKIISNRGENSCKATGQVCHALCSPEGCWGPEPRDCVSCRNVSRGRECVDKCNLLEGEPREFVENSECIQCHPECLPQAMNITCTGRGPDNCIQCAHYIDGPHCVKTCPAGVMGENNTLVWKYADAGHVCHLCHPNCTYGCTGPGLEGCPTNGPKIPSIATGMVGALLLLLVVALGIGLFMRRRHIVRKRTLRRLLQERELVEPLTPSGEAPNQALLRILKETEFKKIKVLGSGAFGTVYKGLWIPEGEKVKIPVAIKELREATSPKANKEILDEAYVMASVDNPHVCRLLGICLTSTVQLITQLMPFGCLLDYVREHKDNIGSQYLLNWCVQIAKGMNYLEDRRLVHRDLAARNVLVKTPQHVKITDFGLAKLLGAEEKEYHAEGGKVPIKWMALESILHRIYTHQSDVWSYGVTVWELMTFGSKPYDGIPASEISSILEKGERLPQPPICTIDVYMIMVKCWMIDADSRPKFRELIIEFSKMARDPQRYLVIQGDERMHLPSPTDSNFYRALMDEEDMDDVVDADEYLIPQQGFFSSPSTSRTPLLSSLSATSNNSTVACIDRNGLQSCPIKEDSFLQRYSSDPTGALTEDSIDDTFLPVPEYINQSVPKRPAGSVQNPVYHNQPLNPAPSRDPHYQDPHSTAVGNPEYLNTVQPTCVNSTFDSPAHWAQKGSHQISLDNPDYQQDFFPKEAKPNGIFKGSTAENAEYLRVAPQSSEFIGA
Left-right determination factor 2 (Homo sapiens), sequence (O00292 whole entry, looked up): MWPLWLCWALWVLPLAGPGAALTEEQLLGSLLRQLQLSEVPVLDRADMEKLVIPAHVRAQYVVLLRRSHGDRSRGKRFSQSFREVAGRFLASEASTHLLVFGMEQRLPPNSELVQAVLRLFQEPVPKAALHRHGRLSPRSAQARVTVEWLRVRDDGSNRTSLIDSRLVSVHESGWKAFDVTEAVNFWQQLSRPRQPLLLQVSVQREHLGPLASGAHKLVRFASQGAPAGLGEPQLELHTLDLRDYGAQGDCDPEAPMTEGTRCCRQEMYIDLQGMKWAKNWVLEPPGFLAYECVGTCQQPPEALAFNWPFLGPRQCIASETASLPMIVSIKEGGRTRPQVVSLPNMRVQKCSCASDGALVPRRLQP
Fibroblast growth factor 10 (Homo sapiens), sequence (O15520 whole entry, looked up): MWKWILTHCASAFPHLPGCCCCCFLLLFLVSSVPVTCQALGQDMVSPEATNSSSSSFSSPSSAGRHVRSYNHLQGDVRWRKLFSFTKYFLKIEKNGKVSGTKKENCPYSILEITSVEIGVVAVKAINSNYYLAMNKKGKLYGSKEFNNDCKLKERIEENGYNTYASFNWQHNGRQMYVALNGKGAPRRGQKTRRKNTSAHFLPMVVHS

For the compound `CON=C(C)CCN1CCCc2nc(C)c(C)cc21`, the composite z-score in test [1] is 0.858; in [2] it was -0.117; in test [3], -0.429; in [5] it was 0.423; in test [6], 0.897; in test [7], 0.695. The composite z-score in [8] is 0.68; in [9], 0.847; in test [10] it was 0.912; in test [11] it was 0.365; in test [13] it was 0.685; in test [14], -0.209. Also, the composite z-score was -1.02 in test [15]; -0.0405 in [16]; 0.151 in [17]; 0.177 in test [18]; 0.501 in test [19]; 0.0599 in test [20]. Besides, the z-score in [4] is 0.205 (inactive); in test [12], 0.115.

In the case of `COc1ccc(COC(=O)NN=C2C[C@@H](O)[C@@H](O)[C@@H]3[C@@H]4C(=O)N(Cc5ccccc5)C(=O)[C@@H]4CC[C@@H]23)cc1`, the composite z-score in test [1] was 0.0233; in [2] it was -0.12; in test [3] it was -0.249; in test [5] it was 0.193; in test [6] it was 0.256; in [7], 0.375. Further, the composite z-score in [8] is 0.253; in [9] it was 0.227; in [10], -0.0039; in test [11], 0.183; in test [13], 0.379; in test [14], -0.234. The composite z-score is -0.515 in [15]; -0.128 in test [16]; 0.0278 in test [17]; -0.216 in [18]; 0.0762 in test [19]; -0.125 in test [20]. Moreover, the results for the z-score in [4] and in test [12] were -0.221 (inactive) and 0.605, respectively.

For the compound `COC(=O)[C@H](C)NC(=O)CCC1CC(OC(=O)NCc2cccc3ccccc23)CC2(CCCC(COC(=O)NCc3ccccc3)O2)O1` (stereo not given in full), the composite z-score in test [1] was 0.537; in [2], -0.132; in [3], -0.459; in test [5] it was 0.625; in test [6], 1.04; in [7], 0.445. Moreover, the composite z-score is 0.918 in test [8]; 0.667 in test [9]; -0.0949 in test [10]; 1.15 in [11]; 0.648 in [13]; 0.426 in test [14]. In addition, the composite z-score in [15] is -0.543; in test [16], -0.0721; in [17] it was -0.206; in test [18], -0.495; in test [19], 0.177; in test [20], 0.389. Further, the results for the z-score in [4] and in test [12] were -0.829 (inactive) and -0.922, respectively.

As to `COC(=O)[C@H](C)NC(=O)CCC1CC(OC(=O)NCc2cccc3ccccc23)CC2(CCCC(COC(=O)NCc3cccc(C(F)(F)F)c3)O2)O1` (stereo not given in full), the composite z-score is 0.988 in test [1]; -0.0508 in test [2]; -0.134 in [3]; 0.908 in test [5]; 0.611 in test [6]; 0.473 in [7]. Further, the composite z-score in test [8] is 0.677; in test [9], 0.303; in test [10], -0.108; in [11], 1.32; in test [13] it was 0.925; in [14], 1.1. In addition, the composite z-score in [15] was 0.269; in [16], -0.0384; in test [17], -0.138; in [18], -0.23; in test [19], 0.208; in test [20] it was 0.292. The z-score in [4] was -1.39 (inactive); in test [12], -0.548.

As to `CC(=O)OC[C@H]1O[C@H](CC=NOC[C@@H](O)[C@H]2O[C@@H]3OC(C)(C)O[C@@H]3[C@H]2O)C=C[C@@H]1OC(C)=O`, the composite z-score is 0.8 in test [1]; -0.0771 in [2]; -0.351 in test [3]; 0.771 in test [5]; 0.529 in test [6]; 0.317 in test [7]. Further, the composite z-score in test [8] was 0.451; in [9], 0.375; in test [10], -0.115; in test [11], 0.836; in test [13], 0.439; in [14], 0.699. Further, the composite z-score is 0.249 in [15]; -0.0735 in [16]; 0.179 in [17]; -0.189 in [18]; 0.51 in test [19]; 1.32 in test [20]. For the same compound, the figures for the z-score in test [4] and in test [12] were -0.136 (inactive) and -0.041, respectively.

As for `CO[C@H]1COC(=O)[C@H](C)COC(=O)[C@H](C)NC(=O)CC=C[C@H]1C`, the composite z-score in test [1] was 0.378; in [2], -0.579; in test [3] it was -1.42; in test [5] it was 1.07; in [6], 1.24; in [7], 1.54. The composite z-score in [8] was 1.51; in test [9], 1.28; in test [10], 0.843; in [11], 0.429; in test [13], 0.945; in test [14], -0.891. Further, the composite z-score in [15] was -1.85; in test [16] it was -0.154; in test [17], 0.0121; in test [18], -0.41; in test [19] it was 0.143; in [20], -0.369. In addition, the z-score is 0.0547 (inactive) in [4] and -0.935 in test [12].

For `O=C1C[C@H](c2ccccc2)[C@H](c2ccc(Br)cc2)O1`, the composite z-score is -0.159 in [1]; 0.0628 in [2]; -0.939 in test [3]; 0.193 in test [5]; -0.826 in test [6]; 0.127 in test [7]. Moreover, the composite z-score in test [8] is -0.093; in [9], 0.278; in test [10], 0.266; in [11], 0.12; in test [13], 0.603; in [14] it was -0.649. Besides, the composite z-score in test [15] is -0.447; in [16] it was -0.129; in test [17], -0.138; in test [18], -0.35; in test [19], -0.264; in [20] it was 0.239. In addition, the z-score was -0.823 (inactive) in [4] and 0.588 in test [12].
